Results filed as inconclusive are left out. Active and inactive are the calls of the source. The call rests on the fitted dose curve; in most records, active means well fitted inhibition curve with a large enough effect; inconclusive means small, poorly fitted or top-dose-only effect; inactive means flat fitted curve, though single readings scatter.
Each molecule was assayed against Dual specificity tyrosine-phosphorylation-regulated kinase 1B (Homo sapiens) (UniProt Q9Y463) (assay: Reaction Biology data for inhibitors of DYRK1B: Probe SAR). Settings: Reaction Biology DYRK1B kinase assay, 10 uM ATP; series mostly up to 10 µM.
Chain of Dual specificity tyrosine-phosphorylation-regulated kinase 1B (Homo sapiens) (Q9Y463 whole entry, looked up, canonical isoform): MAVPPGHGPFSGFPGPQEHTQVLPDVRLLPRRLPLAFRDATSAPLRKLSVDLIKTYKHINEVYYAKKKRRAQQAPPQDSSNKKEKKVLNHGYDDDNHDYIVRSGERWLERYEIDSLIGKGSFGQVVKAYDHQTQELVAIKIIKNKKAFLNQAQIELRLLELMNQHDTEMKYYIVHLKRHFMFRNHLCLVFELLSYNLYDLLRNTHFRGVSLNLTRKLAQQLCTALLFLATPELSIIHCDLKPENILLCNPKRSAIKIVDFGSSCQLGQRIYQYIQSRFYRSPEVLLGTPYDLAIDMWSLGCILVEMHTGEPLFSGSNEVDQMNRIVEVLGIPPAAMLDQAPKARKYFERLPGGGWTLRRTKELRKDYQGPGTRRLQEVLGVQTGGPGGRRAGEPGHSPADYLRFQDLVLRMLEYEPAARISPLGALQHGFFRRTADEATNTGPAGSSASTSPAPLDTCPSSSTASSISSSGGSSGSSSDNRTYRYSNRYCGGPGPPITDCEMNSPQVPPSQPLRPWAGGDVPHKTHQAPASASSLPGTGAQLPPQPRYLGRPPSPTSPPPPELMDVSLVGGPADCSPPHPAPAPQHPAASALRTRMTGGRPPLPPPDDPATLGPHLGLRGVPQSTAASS
Description: Alternative splicing of pre-mRNAs plays a major role in the regulation of eukaryotic gene expression. Alternative splicing is now thought to be one of the primary reasons for the complexity of higher organisms leading to an average of three protein isoforms per gene. Aberrant splicing can lead to a number of diseases and is known to play a role in rare genetic diseases such as progeria syndrome. Hutchinson-Gilford Progeria Syndrome (HGPS) is a pediatric premature aging disease caused by a spontaneous mutation in the lamin A/C (LMNA) gene due to a single point mutation in the lamin A gene effecting 1 in 4 million people. To identify both specific splicing modulators of the lamin A gene as well as general splicing modulators, a cell-based HTS assay was developed using a minigene reporter system (AIDs, 1459 & 1487). […] This AID summarizes the characterization of lead compounds in Dyrk1b. NIH Molecular Libraries Probe Production Centers Network [MLPCN] NIH Chemical Genomics Center [NCGC] MLPCN Grant: MH084827 Assay Submitter (PI): Tom Misteli
Compound IC50s were determined at Reaction Biology (http://www.reactionbiology.com) with ten concentration points starting at 10 uM in the assay using a 3-fold dilution series. The control compound staurosporine was also tested in the 10-dose IC50 mode with the same 3-fold serial dilution, again starting at 10 uM. All kinase reactions were performed using 10 uM ATP in the assay. 100% activity was taken from kinase reactions with DMSO alone (the vehicle used for compound stock solutions).
With COc1ccc(-c2ccnc(NCc3ccc(Cl)cc3)n2)cc1 the Potency was 871 nM (active).
With c1cncc(CNc2ccnc(-c3ccc4cn[nH]c4c3)n2)c1 the Potency was 829 nM (active).
For Clc1ccc(CNc2ncncc2-c2ccc3c(c2)OCO3)cc1Cl, the Potency was “inactive”.
For Clc1cc(Cl)cc(CNc2ncncc2-c2ccc3c(c2)OCO3)c1, the Potency was 1160 nM (active).
Clc1cc(Cl)cc(CNc2nccc(-c3ccc4c(c3)OCO4)n2)c1 was tested, and the Potency was 7.1 nM (active).
For Cc1c(-c2ccnc(NCc3cccnc3)n2)sc(=O)n1C, the Potency was 31.1 nM (active).
In the case of c1nc(NCC2CCCO2)c2cc(-c3ccc4c(c3)OCO4)ccc2n1 (stereo unspecified), the Potency is reported as 141 nM (active).
With Clc1ccc(CNc2nccc(-c3ccc4cn[nH]c4c3)n2)cc1Cl the Potency was 599 nM (active).
For COc1cccc(-c2ccnc(NCc3ccc(Cl)c(Cl)c3)n2)c1, the Potency was “inactive”.
With Clc1ccc(CNc2nccc(-c3ccc4c(c3)OCCO4)n2)cc1Cl the Potency was 54.8 nM (active).
With Brc1ccc(CNc2nccc(-c3ccc4c(c3)OCO4)n2)cc1Br the Potency was 112 nM (active).
In the case of Cc1c(-c2ccnc(NCc3ccc(Cl)cc3)n2)sc(=O)n1C, the Potency is reported as 51.6 nM (active).
For Clc1ccc(CNc2nccc(-c3ccc4[nH]ncc4c3)n2)cc1Cl, the Potency was 125 nM (active).
With c1cncc(CNc2ncncc2-c2ccc3c(c2)OCO3)c1 the Potency was “inactive”.
With FC(F)(F)c1cc(Br)cc(Nc2nccc(-c3ccc4c(c3)OCO4)n2)c1 the Potency was 137 nM (active).
For FC(F)(F)c1cccc(Nc2nccc(-c3ccc4c(c3)OCO4)n2)c1, the Potency was 18.1 nM (active).
In the case of Cc1nc(CNc2ncnc3ccc(-c4ccc5c(c4)OCO5)cc23)cs1, the Potency is reported as 176 nM (active).
For Clc1ccc(Nc2nccc(-c3ccc4c(c3)OCO4)n2)cc1, the Potency was 884 nM (active).
Cc1nc(CN(C)c2ncnc3ccc(-c4ccc5[nH]ncc5c4)cc23)cs1 was tested, and the Potency was 89.5 nM (active).
c1cc(-c2ccc3c(c2)OCO3)nc(Nc2ccc3c(c2)OCO3)n1 was tested, and the Potency was 41.9 nM (active).
With Clc1ccc(CNc2nccc(-c3ccc4c(c3)OCO4)n2)cc1Cl the Potency was 37.8 nM (active).
c1cncc(CNc2nccc(-c3ccc4c(c3)OCO4)n2)c1 was tested, and the Potency was 12 nM (active).
With Brc1cc(Br)cc(CNc2nccc(-c3ccc4c(c3)OCO4)n2)c1 the Potency was 18.2 nM (active).
For COc1ccc(-c2ccnc(NCc3ccc(Cl)c(Cl)c3)n2)cc1OC, the Potency was “inactive”.
O=[N+]([O-])c1cc(Nc2nccc(-c3ccc4c(c3)OCO4)n2)cc(C(F)(F)F)c1 was tested, and the Potency was 27 nM (active).
In the case of c1cncc(CNc2ccnc(-c3ccc4[nH]ncc4c3)n2)c1, the Potency is reported as 178 nM (active).
With Cc1nc(CN(C)c2ncnc3ccc(-c4ccc5c(c4)OCO5)cc23)cs1 the Potency was 16.4 nM (active).
In the case of Clc1ccc(CNc2ccnc(-c3ccc4[nH]ncc4c3)n2)cc1Cl, the Potency is reported as 514 nM (active).
For COc1ccc(-c2ccnc(NCc3ccc(Cl)c(Cl)c3)n2)cc1, the Potency was 411 nM (active).
In the case of c1cncc(CNc2nccc(-c3ccc4[nH]ncc4c3)n2)c1, the Potency is reported as 92.9 nM (active).
In the case of COc1cccc(-c2ccnc(NCc3ccc(Cl)cc3)n2)c1, the Potency is reported as 6780 nM (active).

Source: PubChem BioAssay AID624046 (National Center for Advancing Translational Sciences (NCATS), 2012)
